# Experimental data reported in paper PMC7862700, “An all-to-all approach to the identification of sequence-specific readers for epigenetic DNA modifications on cytosine”.
# How the values were obtained:
# Assay in all cases: DAPPL (digital affinity profiling via proximity ligation, sequencing); 10 mM Tris-HCl pH 7.5, 50 mM NaCl, 1 mM DTT, 4% glycerol, room temperature, 30 min; GST-TFs on glutathione beads, 16-mer random dsDNA library, 0.1% formaldehyde crosslink after washing; high values mean tight binding
# [1] = biological target: T1, FLI1 (Homo sapiens, UniProt Q01543 1-452); conditions: protein: recombinant; tags: N-terminal GST; dsDNA, one strand shown
# T1 sequence: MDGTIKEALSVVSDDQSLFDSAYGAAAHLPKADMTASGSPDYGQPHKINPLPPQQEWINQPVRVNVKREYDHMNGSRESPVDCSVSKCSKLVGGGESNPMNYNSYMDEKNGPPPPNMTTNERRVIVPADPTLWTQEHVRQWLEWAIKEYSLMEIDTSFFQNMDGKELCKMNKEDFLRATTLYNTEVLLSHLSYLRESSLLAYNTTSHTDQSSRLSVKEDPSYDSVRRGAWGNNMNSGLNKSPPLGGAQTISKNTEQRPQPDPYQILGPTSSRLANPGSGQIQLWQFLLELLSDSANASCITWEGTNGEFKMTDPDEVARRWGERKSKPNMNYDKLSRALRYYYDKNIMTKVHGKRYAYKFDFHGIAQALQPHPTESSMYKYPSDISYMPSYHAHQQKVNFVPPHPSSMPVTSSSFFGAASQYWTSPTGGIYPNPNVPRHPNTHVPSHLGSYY
# Outline: (§1)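 Pools of DNA-barcoded human transcription factors, expressed in yeast as GST fusions on glutathione beads and combined with a tag-only sample, were incubated with 200 nmole of a 16-mer random double-stranded DNA library. Incubation took 30 min at room temperature in Tris/NaCl/DTT/glycerol buffer and was followed by washing, 0.1% formaldehyde crosslinking, proximity ligation (BsaI/T4 ligase, 1 h, 37 °C), PCR amplification and sequencing on an Illumina NextSeq500. Binding signal is the ratio of a hexamer's read frequency for a factor to its frequency for the tag-only sample.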
# [2] = biological target: T2, ELK1 (Homo sapiens, UniProt P19419 1-428); conditions: protein: recombinant; tags: N-terminal GST; dsDNA, one strand shown
# T2 sequence: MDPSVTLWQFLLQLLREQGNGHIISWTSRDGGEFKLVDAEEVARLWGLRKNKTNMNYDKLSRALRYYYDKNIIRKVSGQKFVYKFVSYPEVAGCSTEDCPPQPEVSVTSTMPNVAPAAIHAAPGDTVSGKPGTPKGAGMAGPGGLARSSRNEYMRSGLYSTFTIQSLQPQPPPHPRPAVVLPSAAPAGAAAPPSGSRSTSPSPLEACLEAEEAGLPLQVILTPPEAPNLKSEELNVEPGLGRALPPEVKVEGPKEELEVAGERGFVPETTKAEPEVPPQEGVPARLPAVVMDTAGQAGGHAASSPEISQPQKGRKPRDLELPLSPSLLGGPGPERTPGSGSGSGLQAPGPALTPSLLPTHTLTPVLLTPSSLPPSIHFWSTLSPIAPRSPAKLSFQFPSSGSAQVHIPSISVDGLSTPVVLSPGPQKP
# Outline: as §1
# [3] = biological target: T3, GABPA (Homo sapiens, UniProt Q06546 1-454); conditions: protein: recombinant; tags: N-terminal GST; dsDNA, one strand shown
# T3 sequence: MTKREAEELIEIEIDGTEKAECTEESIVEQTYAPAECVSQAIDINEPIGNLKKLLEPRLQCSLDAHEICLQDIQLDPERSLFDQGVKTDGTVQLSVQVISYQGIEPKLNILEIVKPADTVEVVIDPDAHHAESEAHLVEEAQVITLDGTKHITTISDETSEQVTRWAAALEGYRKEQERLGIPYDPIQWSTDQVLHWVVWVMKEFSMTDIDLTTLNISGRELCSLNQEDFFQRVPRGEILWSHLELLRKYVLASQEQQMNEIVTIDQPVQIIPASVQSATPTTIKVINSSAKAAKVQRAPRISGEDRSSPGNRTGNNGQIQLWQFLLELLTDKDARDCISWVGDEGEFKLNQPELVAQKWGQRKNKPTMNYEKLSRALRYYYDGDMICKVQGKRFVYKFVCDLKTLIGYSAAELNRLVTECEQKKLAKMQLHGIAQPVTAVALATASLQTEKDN
# Outline: as §1
# [4] = biological target: T4, ERG (Homo sapiens, UniProt P11308 1-479); conditions: protein: recombinant; tags: N-terminal GST; dsDNA, one strand shown
# T4 sequence: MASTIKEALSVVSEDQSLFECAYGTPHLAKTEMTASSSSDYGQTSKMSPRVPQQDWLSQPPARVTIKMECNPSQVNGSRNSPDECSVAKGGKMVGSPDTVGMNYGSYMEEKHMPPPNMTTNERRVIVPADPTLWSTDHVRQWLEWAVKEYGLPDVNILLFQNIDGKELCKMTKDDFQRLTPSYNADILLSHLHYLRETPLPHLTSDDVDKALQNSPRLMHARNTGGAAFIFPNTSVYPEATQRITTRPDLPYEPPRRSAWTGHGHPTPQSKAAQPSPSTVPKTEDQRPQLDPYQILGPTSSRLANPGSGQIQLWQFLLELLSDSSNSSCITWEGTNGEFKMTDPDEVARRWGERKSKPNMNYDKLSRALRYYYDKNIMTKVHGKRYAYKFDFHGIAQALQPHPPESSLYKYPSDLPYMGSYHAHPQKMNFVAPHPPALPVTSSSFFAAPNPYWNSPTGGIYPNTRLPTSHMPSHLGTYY
# Outline: as §1
# [5] = biological target: ELF1 (Homo sapiens, UniProt P32519 1-619); conditions: protein: recombinant; tags: N-terminal GST; dsDNA, one strand shown
# Outline: as §1
# [6] = biological target: T5, EHF (Homo sapiens, UniProt Q9NZC4 1-300); conditions: protein: recombinant; tags: N-terminal GST; dsDNA, one strand shown
# T5 sequence: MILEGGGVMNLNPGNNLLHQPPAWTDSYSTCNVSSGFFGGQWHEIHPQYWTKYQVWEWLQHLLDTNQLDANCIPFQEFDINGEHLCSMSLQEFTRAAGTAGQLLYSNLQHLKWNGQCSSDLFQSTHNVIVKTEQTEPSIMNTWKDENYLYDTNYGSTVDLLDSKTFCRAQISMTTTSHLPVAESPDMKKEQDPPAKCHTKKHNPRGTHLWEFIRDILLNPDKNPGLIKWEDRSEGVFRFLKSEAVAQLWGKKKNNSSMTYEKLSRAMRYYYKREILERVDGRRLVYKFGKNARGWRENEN
# Outline: as §1
# [7] = biological target: SPI1 (Homo sapiens, UniProt P17947 1-270); conditions: protein: recombinant; tags: N-terminal GST; dsDNA, one strand shown
# Outline: as §1
# [8] = biological target: SPIB (Homo sapiens, UniProt Q01892 1-262); conditions: protein: recombinant; tags: N-terminal GST; dsDNA, one strand shown
# Outline: as §1
# [9] = biological target: T6, ELK3 (Homo sapiens, UniProt P41970 1-407); conditions: protein: recombinant; tags: N-terminal GST; dsDNA, one strand shown
# T6 sequence: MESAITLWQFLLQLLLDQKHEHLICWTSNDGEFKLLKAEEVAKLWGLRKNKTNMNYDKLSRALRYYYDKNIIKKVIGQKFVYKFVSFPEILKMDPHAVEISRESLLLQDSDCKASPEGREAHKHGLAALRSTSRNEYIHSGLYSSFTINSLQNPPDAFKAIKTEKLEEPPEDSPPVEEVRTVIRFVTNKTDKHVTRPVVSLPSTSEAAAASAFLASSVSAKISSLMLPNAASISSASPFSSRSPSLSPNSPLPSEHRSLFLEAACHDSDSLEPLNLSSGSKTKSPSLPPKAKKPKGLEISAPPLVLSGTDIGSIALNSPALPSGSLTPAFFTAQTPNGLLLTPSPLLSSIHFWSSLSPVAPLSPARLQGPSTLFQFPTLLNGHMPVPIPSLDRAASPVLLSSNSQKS
# Outline: as §1
# [10] = biological target: T7, FEV (Homo sapiens, UniProt Q99581 1-238); conditions: protein: recombinant; tags: N-terminal GST; dsDNA, one strand shown
# T7 sequence: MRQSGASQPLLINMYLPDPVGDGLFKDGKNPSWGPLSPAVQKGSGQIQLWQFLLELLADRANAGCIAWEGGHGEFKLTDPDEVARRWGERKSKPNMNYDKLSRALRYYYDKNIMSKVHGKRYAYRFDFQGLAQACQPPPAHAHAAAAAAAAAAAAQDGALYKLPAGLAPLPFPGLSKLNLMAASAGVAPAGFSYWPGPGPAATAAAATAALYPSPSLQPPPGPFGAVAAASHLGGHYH
# Outline: as §1
# [11] = biological target: ETV5 (Homo sapiens, UniProt P41161 1-510); conditions: protein: recombinant; tags: N-terminal GST; dsDNA, one strand shown
# Outline: as §1
# [12] = biological target: HSF1 (Homo sapiens, UniProt Q00613 1-529); conditions: protein: recombinant; tags: N-terminal GST; chain copies: 3; dsDNA, one strand shown
# Outline: as §1
# [13] = biological target: T8, SPIC (Homo sapiens, UniProt Q8N5J4 1-248); conditions: protein: recombinant; tags: N-terminal GST; dsDNA, one strand shown
# T8 sequence: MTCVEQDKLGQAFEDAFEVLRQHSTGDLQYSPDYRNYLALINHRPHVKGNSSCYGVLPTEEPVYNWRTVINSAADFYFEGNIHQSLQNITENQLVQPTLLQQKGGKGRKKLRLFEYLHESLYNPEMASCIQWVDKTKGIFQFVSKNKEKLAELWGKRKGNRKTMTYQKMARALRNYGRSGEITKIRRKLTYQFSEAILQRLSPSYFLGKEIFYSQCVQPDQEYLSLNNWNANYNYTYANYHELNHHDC
# Outline: as §1
# [14] = biological target: ELF4 (Homo sapiens, UniProt Q99607 1-663); conditions: protein: recombinant; tags: N-terminal GST; dsDNA, one strand shown
# Outline: as §1
# [15] = biological target: T9, ELK4 (Homo sapiens, UniProt P28324-2 1-405); conditions: protein: recombinant; tags: N-terminal GST; dsDNA, one strand shown
# T9 sequence: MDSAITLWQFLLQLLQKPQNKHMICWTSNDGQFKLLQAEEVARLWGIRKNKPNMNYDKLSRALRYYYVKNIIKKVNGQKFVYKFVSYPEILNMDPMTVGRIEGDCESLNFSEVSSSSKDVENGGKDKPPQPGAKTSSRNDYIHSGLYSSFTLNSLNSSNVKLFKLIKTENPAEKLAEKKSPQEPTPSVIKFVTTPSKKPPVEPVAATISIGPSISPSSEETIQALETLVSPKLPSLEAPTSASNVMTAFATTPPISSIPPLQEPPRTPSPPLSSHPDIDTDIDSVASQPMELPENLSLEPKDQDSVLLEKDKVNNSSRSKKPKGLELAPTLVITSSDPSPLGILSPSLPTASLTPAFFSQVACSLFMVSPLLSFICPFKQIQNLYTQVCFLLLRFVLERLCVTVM
# Outline: as §1
# [16] = biological target: T10, ETV2 (Homo sapiens, UniProt O00321 1-342); conditions: protein: recombinant; tags: N-terminal GST; dsDNA, one strand shown
# T10 sequence: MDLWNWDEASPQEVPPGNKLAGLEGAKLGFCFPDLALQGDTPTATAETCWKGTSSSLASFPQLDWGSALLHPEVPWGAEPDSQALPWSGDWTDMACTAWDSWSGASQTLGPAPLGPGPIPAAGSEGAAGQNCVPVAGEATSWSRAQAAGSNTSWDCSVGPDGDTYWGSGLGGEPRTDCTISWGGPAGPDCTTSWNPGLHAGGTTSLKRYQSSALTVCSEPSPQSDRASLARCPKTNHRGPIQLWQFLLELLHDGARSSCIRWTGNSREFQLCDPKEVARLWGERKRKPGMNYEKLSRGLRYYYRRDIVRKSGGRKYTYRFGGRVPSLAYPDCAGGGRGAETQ
# Outline: as §1
# [17] = biological target: T11, ELF3 (Homo sapiens, UniProt P78545 1-371); conditions: protein: recombinant; tags: N-terminal GST; dsDNA, one strand shown
# T11 sequence: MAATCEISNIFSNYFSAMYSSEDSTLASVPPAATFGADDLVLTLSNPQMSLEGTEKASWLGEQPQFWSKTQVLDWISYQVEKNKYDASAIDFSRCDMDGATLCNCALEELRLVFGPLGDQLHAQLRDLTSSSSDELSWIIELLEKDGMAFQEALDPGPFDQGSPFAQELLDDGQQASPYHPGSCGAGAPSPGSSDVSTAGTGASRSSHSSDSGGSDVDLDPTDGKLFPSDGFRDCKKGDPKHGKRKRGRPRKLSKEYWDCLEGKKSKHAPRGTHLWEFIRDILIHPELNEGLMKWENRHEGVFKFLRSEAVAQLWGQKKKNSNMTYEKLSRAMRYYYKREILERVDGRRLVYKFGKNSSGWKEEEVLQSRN
# Outline: as §1
# [18] = biological target: CRX (Homo sapiens, UniProt O43186 1-299); conditions: protein: recombinant; tags: N-terminal GST; dsDNA, one strand shown
# Outline: as §1
# [19] = biological target: ETV1 (Homo sapiens, UniProt P50549 1-477); conditions: protein: recombinant; tags: N-terminal GST; dsDNA, one strand shown
# Outline: as §1
# Sequence of ETV1 (P50549 whole entry): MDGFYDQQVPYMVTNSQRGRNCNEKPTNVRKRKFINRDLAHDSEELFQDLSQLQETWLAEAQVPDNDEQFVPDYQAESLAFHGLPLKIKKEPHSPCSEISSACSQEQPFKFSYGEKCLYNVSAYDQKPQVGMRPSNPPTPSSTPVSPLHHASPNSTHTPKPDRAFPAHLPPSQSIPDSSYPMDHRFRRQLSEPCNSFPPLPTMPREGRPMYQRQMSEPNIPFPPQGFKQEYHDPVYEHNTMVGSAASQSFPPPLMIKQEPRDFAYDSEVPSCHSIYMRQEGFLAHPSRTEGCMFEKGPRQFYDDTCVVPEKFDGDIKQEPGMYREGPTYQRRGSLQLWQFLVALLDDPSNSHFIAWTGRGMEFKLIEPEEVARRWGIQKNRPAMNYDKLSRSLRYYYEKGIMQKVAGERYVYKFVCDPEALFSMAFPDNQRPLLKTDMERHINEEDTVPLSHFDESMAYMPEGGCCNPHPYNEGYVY
# Sequence of ELF1 (P32519 whole entry): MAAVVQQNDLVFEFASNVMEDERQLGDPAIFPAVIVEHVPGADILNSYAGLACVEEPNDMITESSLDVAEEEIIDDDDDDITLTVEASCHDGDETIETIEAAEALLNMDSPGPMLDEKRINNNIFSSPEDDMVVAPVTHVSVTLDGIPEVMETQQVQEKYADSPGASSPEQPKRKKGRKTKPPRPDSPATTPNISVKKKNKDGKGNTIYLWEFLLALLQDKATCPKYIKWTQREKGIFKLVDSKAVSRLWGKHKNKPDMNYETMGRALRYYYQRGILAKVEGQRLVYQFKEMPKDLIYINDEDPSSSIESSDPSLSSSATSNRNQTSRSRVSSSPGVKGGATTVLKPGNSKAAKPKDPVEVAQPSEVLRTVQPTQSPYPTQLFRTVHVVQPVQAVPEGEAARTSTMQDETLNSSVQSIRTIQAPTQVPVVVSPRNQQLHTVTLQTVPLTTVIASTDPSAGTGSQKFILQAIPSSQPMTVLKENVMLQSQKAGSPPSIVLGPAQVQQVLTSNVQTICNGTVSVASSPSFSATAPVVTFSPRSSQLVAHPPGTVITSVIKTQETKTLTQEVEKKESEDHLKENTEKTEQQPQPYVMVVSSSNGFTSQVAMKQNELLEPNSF
# Sequence of HSF1 (Q00613 whole entry): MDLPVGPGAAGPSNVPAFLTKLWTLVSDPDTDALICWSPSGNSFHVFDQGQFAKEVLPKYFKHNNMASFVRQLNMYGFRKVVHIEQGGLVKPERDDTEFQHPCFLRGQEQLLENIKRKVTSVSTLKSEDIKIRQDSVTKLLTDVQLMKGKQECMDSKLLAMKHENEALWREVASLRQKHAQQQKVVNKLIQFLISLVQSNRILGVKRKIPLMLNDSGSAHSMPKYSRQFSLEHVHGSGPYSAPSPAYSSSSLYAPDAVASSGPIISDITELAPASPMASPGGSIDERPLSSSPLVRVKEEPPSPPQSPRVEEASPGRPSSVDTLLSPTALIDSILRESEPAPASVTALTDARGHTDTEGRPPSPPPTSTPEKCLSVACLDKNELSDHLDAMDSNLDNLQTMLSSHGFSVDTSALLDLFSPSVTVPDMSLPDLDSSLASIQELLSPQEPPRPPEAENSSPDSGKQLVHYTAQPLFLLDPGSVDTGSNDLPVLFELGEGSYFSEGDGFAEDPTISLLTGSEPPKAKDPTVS
# Sequence of ETV5 (P41161 whole entry): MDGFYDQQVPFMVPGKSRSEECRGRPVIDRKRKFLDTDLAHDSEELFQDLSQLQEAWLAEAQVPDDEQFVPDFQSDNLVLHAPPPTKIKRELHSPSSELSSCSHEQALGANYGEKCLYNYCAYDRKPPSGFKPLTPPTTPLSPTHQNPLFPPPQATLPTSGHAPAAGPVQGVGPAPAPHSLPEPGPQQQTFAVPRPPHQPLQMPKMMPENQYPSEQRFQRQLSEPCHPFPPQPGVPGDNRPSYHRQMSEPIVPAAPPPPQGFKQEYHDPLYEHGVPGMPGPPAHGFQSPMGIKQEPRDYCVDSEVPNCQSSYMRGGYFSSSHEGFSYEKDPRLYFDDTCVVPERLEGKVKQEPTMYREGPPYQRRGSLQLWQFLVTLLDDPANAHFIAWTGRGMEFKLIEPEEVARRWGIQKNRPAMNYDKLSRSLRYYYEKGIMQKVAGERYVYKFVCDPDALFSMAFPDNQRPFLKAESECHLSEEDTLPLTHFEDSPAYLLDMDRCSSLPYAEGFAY
# Sequence of ELF4 (Q99607 whole entry): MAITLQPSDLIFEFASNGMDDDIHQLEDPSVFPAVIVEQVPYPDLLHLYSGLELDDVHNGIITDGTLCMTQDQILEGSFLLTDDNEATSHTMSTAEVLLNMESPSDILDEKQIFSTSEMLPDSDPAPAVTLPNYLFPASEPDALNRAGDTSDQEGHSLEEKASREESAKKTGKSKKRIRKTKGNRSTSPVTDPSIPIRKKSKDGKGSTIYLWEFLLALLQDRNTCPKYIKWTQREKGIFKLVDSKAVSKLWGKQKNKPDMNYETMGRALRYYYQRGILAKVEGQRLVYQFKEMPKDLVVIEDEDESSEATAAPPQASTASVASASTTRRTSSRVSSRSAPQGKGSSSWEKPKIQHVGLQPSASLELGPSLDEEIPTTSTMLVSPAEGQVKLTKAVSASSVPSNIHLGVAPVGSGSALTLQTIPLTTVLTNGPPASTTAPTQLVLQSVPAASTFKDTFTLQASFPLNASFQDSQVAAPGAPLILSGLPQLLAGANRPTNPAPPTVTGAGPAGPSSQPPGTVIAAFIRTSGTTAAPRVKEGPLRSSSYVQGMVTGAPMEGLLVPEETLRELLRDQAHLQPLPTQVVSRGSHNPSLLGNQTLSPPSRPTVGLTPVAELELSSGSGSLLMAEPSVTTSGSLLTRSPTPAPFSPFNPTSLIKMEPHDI
# Sequence of SPIB (Q01892 whole entry): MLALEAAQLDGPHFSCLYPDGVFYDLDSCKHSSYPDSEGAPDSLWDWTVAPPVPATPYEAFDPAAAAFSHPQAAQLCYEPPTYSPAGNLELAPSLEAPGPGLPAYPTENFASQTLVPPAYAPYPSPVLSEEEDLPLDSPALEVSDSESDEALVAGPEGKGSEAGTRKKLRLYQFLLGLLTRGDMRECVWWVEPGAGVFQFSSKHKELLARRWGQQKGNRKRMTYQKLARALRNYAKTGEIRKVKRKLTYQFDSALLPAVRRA
# Sequence of CRX (O43186 whole entry): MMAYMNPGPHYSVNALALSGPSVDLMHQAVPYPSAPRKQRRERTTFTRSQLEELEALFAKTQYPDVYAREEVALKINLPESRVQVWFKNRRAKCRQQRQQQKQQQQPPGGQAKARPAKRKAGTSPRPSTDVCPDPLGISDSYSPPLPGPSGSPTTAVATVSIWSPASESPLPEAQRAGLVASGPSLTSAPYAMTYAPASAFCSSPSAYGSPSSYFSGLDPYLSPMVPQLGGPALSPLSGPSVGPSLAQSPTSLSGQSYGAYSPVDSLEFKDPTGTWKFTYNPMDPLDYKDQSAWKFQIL
sequence,measurement,setting,value
GACCTT,binding signal,[1],"1.65 fold enrichment (6-mer frequency, TF over GST control)"
same,binding signal,[2],"1.68 fold enrichment (6-mer frequency, TF over GST control)"
same,binding signal,[3],"1.65 fold enrichment (6-mer frequency, TF over GST control)"
same,binding signal,[4],"1.46 fold enrichment (6-mer frequency, TF over GST control)"
same,binding signal,[5],"1.58 fold enrichment (6-mer frequency, TF over GST control)"
same,binding signal,[6],"1.46 fold enrichment (6-mer frequency, TF over GST control)"
same,binding signal,[7],"1.47 fold enrichment (6-mer frequency, TF over GST control)"
same,binding signal,[8],"1.51 fold enrichment (6-mer frequency, TF over GST control)"
same,binding signal,[9],"1.55 fold enrichment (6-mer frequency, TF over GST control)"
same,binding signal,[10],"1.6 fold enrichment (6-mer frequency, TF over GST control)"
same,binding signal,[11],"1.55 fold enrichment (6-mer frequency, TF over GST control)"
same,binding signal,[12],"1.52 fold enrichment (6-mer frequency, TF over GST control)"
same,binding signal,[13],"1.74 fold enrichment (6-mer frequency, TF over GST control)"
same,binding signal,[14],"1.73 fold enrichment (6-mer frequency, TF over GST control)"
same,binding signal,[15],"1.61 fold enrichment (6-mer frequency, TF over GST control)"
same,binding signal,[16],"1.63 fold enrichment (6-mer frequency, TF over GST control)"
same,binding signal,[17],"1.49 fold enrichment (6-mer frequency, TF over GST control)"
same,binding signal,[18],"1.31 fold enrichment (6-mer frequency, TF over GST control)"
same,binding signal,[19],"1.48 fold enrichment (6-mer frequency, TF over GST control)"
